High-throughput results as filed in PubChem BioAssay.
Most compounds without a hit are left out; they make up all but 2.5% or so of the library.
rCAG RNA binder = binds r(CAG) RNA repeats | AID 651821 | r(CAG) RNA repeat, TO-PRO-1 dye displacement fluorescence | 370,000 tested, 1.3% active | inhibition, % at 3 µM;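 active = inhibition above the plate cutoff, the mean of all test compounds on that plate plus 3 SD, cut at about 35% in these data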;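 note: 0% = DMSO alone and 100% = 100 µM mitoxantrone as full dye displacement; higher means more dye released from RNA so lower well fluorescence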
PG9 binder = binds the HIV-1 gp120 antibody PG9. inhibition, % at 6.7 µM. 360,000 tested, 0.43% active. AID 624416. TR-FRET gp120-PG9 antibody binding; in the data active = inhibition above about 8.5%
Exocytosis inh = lytic granule exocytosis inhibition | inhibition, % at 10 µM | 360,000 tested, 0.66% active | AID 651702 | TALL-104 LAMP-1 surface exposure, flow cytometry; cells stimulated with thapsigargin and PMA;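 active = inhibition above about 55%, limit read from the data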
ABCB6 inh MLPCN = inhibitors of human ABC transporter ABCB6; Q9NP58; K562-ABCB6 porphyrin accumulation, flow cytometry, 1 h; active compounds read low; fluorescence ratio to DMSO, % at 10 µM; 360,000 tested, 0.19% active; AID 602162;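 active = fluorescence ratio to DMSO below 75%, the collection mean minus 3 SD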;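 note: signal is porphyrin accumulated inside mitochondria; 100% equals median channel fluorescence of DMSO control wells; lower ratio means ABCB6 inhibition with less porphyrin fluorescence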
Target sequence (Q9NP58 whole entry, looked up): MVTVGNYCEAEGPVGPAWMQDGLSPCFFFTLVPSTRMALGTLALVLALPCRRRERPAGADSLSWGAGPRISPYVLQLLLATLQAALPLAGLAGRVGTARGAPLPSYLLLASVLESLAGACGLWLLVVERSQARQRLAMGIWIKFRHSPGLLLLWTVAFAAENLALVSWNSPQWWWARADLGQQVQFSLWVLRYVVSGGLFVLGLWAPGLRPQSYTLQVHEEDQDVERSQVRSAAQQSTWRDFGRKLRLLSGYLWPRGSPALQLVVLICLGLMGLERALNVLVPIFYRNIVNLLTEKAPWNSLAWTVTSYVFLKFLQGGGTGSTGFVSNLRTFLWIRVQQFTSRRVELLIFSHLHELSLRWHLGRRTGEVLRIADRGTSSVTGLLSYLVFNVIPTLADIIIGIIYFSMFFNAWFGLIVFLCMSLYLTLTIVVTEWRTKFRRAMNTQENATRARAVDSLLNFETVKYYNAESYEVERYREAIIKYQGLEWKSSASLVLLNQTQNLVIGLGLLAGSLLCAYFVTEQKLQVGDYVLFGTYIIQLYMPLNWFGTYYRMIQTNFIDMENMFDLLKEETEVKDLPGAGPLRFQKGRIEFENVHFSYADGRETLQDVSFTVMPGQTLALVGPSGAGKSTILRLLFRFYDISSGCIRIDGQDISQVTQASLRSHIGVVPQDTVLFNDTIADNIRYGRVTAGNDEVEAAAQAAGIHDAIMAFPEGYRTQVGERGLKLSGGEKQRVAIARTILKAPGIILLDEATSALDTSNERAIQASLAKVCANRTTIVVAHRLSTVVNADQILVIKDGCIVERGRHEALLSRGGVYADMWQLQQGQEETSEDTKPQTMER
rCAG bind conf = r(CAG) RNA repeat binding, confirmation. shares compounds with rCAG RNA binder. inhibition, % at 3 µM. 4,300 tested, 70% active. TO-PRO-1 dye displacement fluorescence;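 active = inhibition above a per-plate cutoff, the mean inhibition of sample wells plus 3 SD, cut at about 35% in these data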;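 note: loss of TO-PRO-1 fluorescence as compound displaces dye from 1x1 AA loop RNA; 0% = DMSO only wells and 100% = 100 µM mitoxantrone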
dCAG dye counter = counter-screen for rCAG RNA binders: DNA CAG dye complex inhibitors | shares compounds with rCAG RNA binder | d(CAG) DNA oligo TO-PRO-1 dye displacement, fluorescence | inhibition, % at 3 µM | 4,300 tested, 94% active;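 active = inhibition above its plate's cutoff, the mean test-well inhibition plus 3 SD, cut at about 4.8% in these data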;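 note: 0% = DNA dye mix with DMSO and 100% = 100 µM mitoxantrone; hits displace the dye from DNA and so lower well fluorescence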
* hit, by the source's call; x = not tested or not shown.

SMILES	rCAG RNA binder	PG9 binder	Exocytosis inh	ABCB6 inh MLPCN	rCAG bind conf	dCAG dye counter
Cc1[nH]c(-c2ccc(F)cc2)cc1C(=O)N1CCN(c2ccccc2F)CC1	0.0	0.0	11.8	95.0	x	x
O=C(OCc1cn(Cc2ccccc2F)nn1)N1CCCC1	2.5	x	x	x	x	x
COC(=O)[C@]12C[C@H](CC(=O)NCc3cccc(C(F)(F)F)c3)C(=O)N(Cc3ccccc3)C1=C[C@H](C1CCCC1)O[C@@H]2C	2.4	-0.1	x	x	x	x
NC1=NC2CS(=O)(=O)CC2S1 (stereo unspecified)	1.4	-0.7	0.2	101.0	x	x
CCc1ccc(S(=O)(=O)/N=C2\C=C(NS(=O)(=O)c3ccccc3)C(=O)c3ccccc32)cc1	58.8*	0.3	18.7	95.0	88.9*	66.5*
Cc1ccc2c(nc3s/c(=C\c4ccc(-c5ccccc5C(=O)O)o4)c(=O)n32)c1C	53.5*	-1.4	1.6	130.0	89.4*	75.5*
Cc1ccc(OC(=O)N(C)C[C@@H]2OCc3cn(nn3)CCCC(=O)N([C@H](C)CO)C[C@H]2C)cc1	1.8	-0.2	0.6	96.0	x	x
O=S(=O)(Nc1ccc(-c2ccc3nncn3n2)cc1)c1cccc(F)c1	4.9	-0.5	0.9	101.0	x	x
O=C(O)C(Cc1c[nH]c2ccccc12)N1C(=O)C2C3c4ccccc4C(c4ccccc43)[C@@H]2C1=O (stereo partly specified)	49.9*	2.7	18.1	98.0	44.8*	12.4*
COc1ccc(-c2oc3ccccc3c2C#Cc2cncn2C)cc1	7.8	-1.6	-8.7	97.0	x	x
Cn1nccc1C(=O)Nc1nnc(C2CC2)s1	0.3	1.3	-0.4	107.0	x	x
CCCN1CCCCC(NC(=O)c2ccc(-c3ccccc3)cc2)C1=O (stereo unspecified)	-1.1	-1.5	x	x	x	x
CC(=O)c1sc(N/N=C\c2c(O)ccc3ccccc23)nc1C	52.5*	-3.5	6.4	102.0	60.2*	28.8*
COc1ccc(C(=O)NNC(=S)NC(=O)c2cc(-c3ccccc3)nc3ccccc23)cc1	65.5*	-0.9	3.5	95.0	78.5*	33.2*
CC(C)(Oc1ccc(Cl)cc1)C(=O)NC1CC1	-6.3	0.8	9.6	88.0	x	x
O=C(O)/C(=C\c1ccc(C(F)(F)F)cc1)c1ccc(S(=O)(=O)N2CCCC2)s1	37.4*	-0.8	-3.7	91.0	25.1	5.5*
O=C(c1ccc2c(=O)n(Cc3ccc(Cl)cc3)c(=S)[nH]c2c1)N1CCCC1	-0.4	-0.1	-1.6	99.0	x	x
C[C@@H]1COc2cc(N3CCSCC3)ccc2S(=O)(=O)N1C	0.9	x	x	x	x	x
O=C(O)/C(=C\c1cccc(F)c1)c1ccc(S(=O)(=O)N2CCCC2)s1	17.1	-1.0	6.0	100.0	x	x
COc1cc(C2Nc3cccc4cccc(c34)N2)ccc1O	52.8*	-3.1	2.1	100.0	48.2*	25.6*
Cc1ccc(S(=O)(=O)N2[C@@H](c3cccc(C)c3)C(C(=O)O)=C[C@H]2C(C)(C)C)cc1	27.5	1.8	0.2	97.0	x	x
O=C(CCN1C(=O)/C(=C\C=C\c2ccccc2)SC1=S)Nc1ccccc1C(=O)O	41.7*	-1.4	-1.7	96.0	87.7*	57.0*
COc1ccccc1N(C)S(=O)(=O)c1ccc(C(=O)N2CCCc3ccccc32)cc1	-2.7	-0.4	23.9	95.0	x	x
CCCCOc1ccc(/C=C(\C(=O)O)c2ccc(S(=O)(=O)N3CCCC3)s2)cc1	66.9*	-0.6	-3.1	96.0	66.1*	28.4*
O=C(O)COc1ccccc1/C=N/Nc1ccc(S(=O)(=O)N2CCOCC2)cc1[N+](=O)[O-]	52.2*	-2.1	0.4	101.0	39.3*	9.3*
O=[N+]([O-])c1ccc2nc(NS(=O)(=O)c3ccc(Cl)cc3)sc2c1	72.2*	1.9	-9.5	96.0	75.7*	28.5*
O=C(Cc1ccc(Cl)cc1)Nc1ccc(S(=O)(=O)Nc2cnc3ccccc3n2)cc1	63.5*	-0.3	0.0	102.0	58.7*	22.6*
O=[N+]([O-])c1ccc(COc2ccc(-c3[nH]ncc3-c3ccccc3)c(O)c2)cc1	9.4	-1.2	11.0	92.0	x	x
